Measured values published in the OligoGym collection.

Molecular target: COL4A3BP
Test: pooled miR-30 sensor sort-seq; sequence = guide strand
Settings: shRNA
Note: reference of the scale not given here.

Row | Sequence | sensor-assay potency score (higher = more potent)
1 | TTCTCTTCTGTATACCTTCATT | -1.23
2 | TTAGCTACATATGTAATCTTGC | 0.206
3 | TAACTTTTCTTTATTGCCGTTG | -0.347
4 | TTATTTTTCAAAACTACCCAAC | -0.396
5 | TATCTTGTCTGTCAAGAGCAGC | -1.23
6 | TACTTCTCTTCTGTATACCTTC | -0.012
7 | TCGACATTCATCAAAATCGTGA | -0.678
8 | TTGCATAGAATGTTGTCCCTGC | 0.716
9 | TTCTCCTTCTTCTACAACCAAC | -1.55
10 | TTCTTCTACAACCAACTGCCAA | -0.938

Molecular target: COMMD10
Test: as above
Settings: shRNA

Row | Sequence | sensor-assay potency score (higher = more potent)
11 | TAGAAATCAAACAACTCCTTGT | 0.836
12 | TTCTACTAAGGTACACATCTTA | 0.49
13 | TTGTATAGTCTCTAGCTTGTTA | 0.109
14 | TTGAGCAGAGTGAGCCATCTGA | -0.146
15 | TTCCACAAGAACTTTCTCCAGG | -0.261
16 | TAAGGTACACATCTTATCTTGT | 0.795
17 | TTGTCTAAGATGAATGTTCTCT | 0.187
18 | TTGCATTTATCAGTGACACTGC | 0.191
19 | TATTGTTTCAAGAACTAGGTGA | 0.412
20 | TTTTTGAAGAATCCGAGTGAGC | -1.13
21 | TTAACAATGATCTCTATTGGTT | -0.722
22 | TGCTTGTATAGTCTCTAGCTTG | -1.08
